Test results from PubChem BioAssay AID1159506 (National Center for Advancing Translational Sciences (NCATS), 2015).
Whole data set: some 59,000 sequences, median the read-out near -0.00055, cut for the lowest 2% near -2. The sample as a whole holds a higher share of the lowest values than the screen did.

Experiment: Identification of proteins required for the processing of the EWS-FLI1 nascent transcript;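 also: robust z of luciferase light less the median z of siRNAs with the same seed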
Settings: TC32 Ewing sarcoma NR0B1-luc vs CMV-luc (EWS-FLI1 target promoter against control promoter), 48 h; screened at 20 nM (by protocol)
Procedure, shortened: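 TC32 Ewing sarcoma cells carrying NR0B1-promoter or CMV-promoter luciferase reporters were reverse-transfected with single siRNAs at 20 nM, three per gene genome-wide. Luminescence was read after 48 h and normalized to non-targeting controls.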
With UUACUUAGAGGAGAUACCA against IGFBP7 the seed-corrected z-score was -0.294.
Work on AUGGUGGUAAUUACGCUGC against SLCO5A1 yielded a seed-corrected z-score of -0.993.
In the case of UGGCGCUUGAUUGGAACUC against UNC5B-AS1, the seed-corrected z-score was -0.56.
AAUCAGUCAGGUAAAUGCC against ENTPD1 gave a seed-corrected z-score of 0.248.
Sequence AUAGUGUCGAUAAAAACCU against CHRNA1 has a seed-corrected z-score of 0.527.
In the case of UUCUCAUCACUUGUAGCCU against ANKRD36C, the seed-corrected z-score was 0.48.
For UACAAAAACGAUGGCAUCC against CCL17, the seed-corrected z-score was -0.409.
In the case of UUCGUGAUCAUCUUCUCAC against PHYH, the seed-corrected z-score was 0.854.
For UCAGAGCACAGAUCGGGAC against DUSP2, the seed-corrected z-score was 0.227.
Sequence UCCAGGUUUAUAUAGGUUG against MT1X has a seed-corrected z-score of -7.89.
UAUCUAACUUCUGUCCCGC against HCCS showed a seed-corrected z-score of 0.00186.
UAUGGGUUCAUCAGGCUCA against SH2D2A showed a seed-corrected z-score of -3.05.
For UCCAUGUUGACUAAGAUUC against GRHL3, the seed-corrected z-score was -0.595.
For AAAGUUCUCAGGGUAGUGG against TOP3B, the seed-corrected z-score was -0.163.
For UUCUGAUCAAGGCUAGACC against SHROOM3, the seed-corrected z-score was -0.584.
UGAAGUUCAGGUUCGUAAC against TBPL1 showed a seed-corrected z-score of -2.64.
Work on ACAUGAUCCAUCCAAAUGC against CD163 yielded a seed-corrected z-score of -0.0516.
AACCGAUUCAUGACCACCG against AQP5 gave a seed-corrected z-score of 0.51.
Work on UUGGUGACUGUGCGCAUCC against TACR2 yielded a seed-corrected z-score of -0.41.
In the case of AUGUGGACAACCUUCUUUG against RPS10P9, the seed-corrected z-score was -1.14.
AACGGGAACACCGACAACA against OPRL1 gave a seed-corrected z-score of -0.00815.
For AACGUAAUAAAAGUCUUGC against SERHL, the seed-corrected z-score was 0.571.
With UGCUGGUUCAACUCAUCGC against DLGAP3 the seed-corrected z-score was -2.34.
Work on UUACUAACAUCUUCUCGUC against PKN2 yielded a seed-corrected z-score of 0.115.
Sequence AAACCUAUUAGUGAGAACA against TRIML1 has a seed-corrected z-score of -0.116.
For AAACGGAGUCGUAGGAUCC against BMP15, the seed-corrected z-score was -0.603.
Sequence UUUCGUAUUCUGAGGACCG against DLGAP5 has a seed-corrected z-score of 0.243.
With UUGCAGAUCUUUUCGCACC against S100A9 the seed-corrected z-score was -0.59.
With UGAAGUACACCUUAAAGCC against SCN4A the seed-corrected z-score was 0.557.
Sequence UUCAUAUAUGAGUCAAUGG against HMG20A has a seed-corrected z-score of 0.779.
AAUAAAAAUGACAGUUUCC against BTN2A2 gave a seed-corrected z-score of 0.474.
AGACUGAUGGUAGUGGUGG against PRRT1 gave a seed-corrected z-score of -0.57.
In the case of AAGACAAUAAUGUUGCUGC against CLDN17, the seed-corrected z-score was -0.436.
UUAUAAAAUUUGGUGAUGG against CNNM2 showed a seed-corrected z-score of -2.17.
With UCAGGGCUCAGACAGGACU against TSC22D3 the seed-corrected z-score was -2.02.
Work on UUCAUAUACAGCACAAUAC against CD58 yielded a seed-corrected z-score of 1.5.
In the case of UUCACCAUGACAGCCGAAG against RPL37AP8, the seed-corrected z-score was -0.494.
Work on UUCGACCCAAGGUUUGUGC against DBF4 yielded a seed-corrected z-score of 0.865.
In the case of UAGGGUGAGAAUAGACAGG against PEX11B, the seed-corrected z-score was 0.764.
Work on UUUAGCAACAGAGUCCACC against MAP2K6 yielded a seed-corrected z-score of 0.538.
AAGCUUCUCAUUAAUGCCC against CYB561A3 gave a seed-corrected z-score of -1.26.
Sequence AGUGUCUCUACUCAGGUUC against CSF2 has a seed-corrected z-score of 1.91.
For UAGGGUGAGUCAAUAAUGG against CSTF2T, the seed-corrected z-score was -0.0525.
In the case of UUCGAUGUCACAGGUCUGC against RGS14, the seed-corrected z-score was -0.247.
Work on UGACUUUACCUCAAAGUUG against PRPF19 yielded a seed-corrected z-score of -0.0138.
With AAAGUUGCGGAAGCUGAUG against LRP3 the seed-corrected z-score was -2.42.
For UUCAAUAUCAUUCCGAGGC against C6orf62, the seed-corrected z-score was 0.77.
Sequence UUAACCGAUAUAUCCAUGG against LRRTM4 has a seed-corrected z-score of 0.0172.
AAAGUACUCCGUAUUUCCC against SLC35D2 gave a seed-corrected z-score of -1.42.
In the case of UGAUGAUACACUGCAAGUC against IGSF3, the seed-corrected z-score was -2.96.
With AUUCUGUUCAAACAUCUGG against EXOC3 the seed-corrected z-score was -2.38.
Work on UCGGAGAUCAGGCUAGUGG against TMEM82 yielded a seed-corrected z-score of -2.03.
For UUCUCCUUCACAUACCGGC against CLK3, the seed-corrected z-score was 0.176.
Work on UACUACACUAUUCUUCAGG against TADA1 yielded a seed-corrected z-score of -0.3.
With AUUACUUCGAGACUUGCUG against LCLAT1 the seed-corrected z-score was -0.482.
UAUUCUUAUCUGUAAUCCC against LOC646736 showed a seed-corrected z-score of -0.205.
Work on UCUCGAUUGAGGGUGGUUG against FLRT3 yielded a seed-corrected z-score of 0.383.
Work on UAUUUCACAACAGGCACCG against MYO1C yielded a seed-corrected z-score of -2.29.
With UACUCGACCUUCUUUCACC against PPP3CB the seed-corrected z-score was 0.354.
For UAUUGUAAGAAAACCCUUG against GNA13, the seed-corrected z-score was 1.07.
In the case of UACGUAGAUUUGGAAUUCC against ACO1, the seed-corrected z-score was 0.682.
For UAUGAGGUAAAGUGGGAAG against LCE2A, the seed-corrected z-score was -2.17.
Work on AUUCUUAUCCAUCCGAUCC against CTTN yielded a seed-corrected z-score of -0.272.
In the case of UCCCGGAAAGCCUUCAUGG against INF2, the seed-corrected z-score was -0.589.
With UAAUUGUCAGCUGAUUGUC against CDC6 the seed-corrected z-score was -0.689.
UUCUUAGACACGUAGUACC against KAT2B gave a seed-corrected z-score of 0.834.
